# Experimental data taken from the supplement of paper PMC4466140.
# Experiments:
# Experiment in all cases: SPOT peptide array binding signal intensity (averaged, normalized) (arbitrary units (background-subtracted, floor 0; scale differs between SH3 domains)); higher = stronger binding of the SH3 domain to the peptide
# AgAbp1 = biological target: AgAbp1
# Experimental: (§1)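 GST-tagged SH3 domains from S. cerevisiae (Sc), A. gossypii (Ag), C. albicans (Ca) and S. pombe (Sp) were incubated at 10 ug/ml overnight at 4 C on cellulose SPOT membranes carrying 292 synthetic 15-mer peptides mined from the S. cerevisiae proteome (cysteines replaced by serines). Binding was detected with anti-GST antibody, HRP secondary and chemiluminescence, quantified with Genespotter, and reported as normalized spot intensities averaged over biological replicates.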
# AgBbc1 = biological target: AgBbc1
# Experimental: as §1
# AgBem1-D1 = biological target: AgBem1-D1
# Experimental: as §1
# AgBzz1-D1 = biological target: AgBzz1-D1
# Experimental: as §1
# AgBzz1-D2 = biological target: AgBzz1-D2
# Experimental: as §1
# AgCyk3 = biological target: AgCyk3
# Experimental: as §1
# AgFus1 = biological target: AgFus1
# Experimental: as §1
# AgHof1 = biological target: AgHof1
# Experimental: as §1
# AgHse1 = biological target: AgHse1
# Experimental: as §1
# AgLsb1 = biological target: AgLsb1
# Experimental: as §1
# AgLsb4 = biological target: AgLsb4
# Experimental: as §1
# AgMyo5 = biological target: AgMyo5
# Experimental: as §1
# AgNbp2 = biological target: AgNbp2
# Experimental: as §1
# AgRvs167 = biological target: AgRvs167
# Experimental: as §1
# AgSho1 = biological target: AgSho1
# Experimental: as §1
# AgSla1-D1-D2 = biological target: AgSla1-D1-D2
# Experimental: as §1
# AgSla1-D3 = biological target: AgSla1-D3
# Experimental: as §1
# CaAbp1-D1 = biological target: CaAbp1-D1
# Experimental: as §1
# CaAbp1-D2 = biological target: CaAbp1-D2
# Experimental: as §1
# CaBbc1 = biological target: CaBbc1
# Experimental: as §1
# CaBem1-D1 = biological target: CaBem1-D1
# Experimental: as §1
# CaBzz1-D1 = biological target: CaBzz1-D1
# Experimental: as §1
# CaBzz1-D2 = biological target: CaBzz1-D2
# Experimental: as §1
# CaCyk3 = biological target: CaCyk3
# Experimental: as §1
# CaFus1 = biological target: CaFus1
# Experimental: as §1
# CaHof1 = biological target: CaHof1
# Experimental: as §1
# CaHse1 = biological target: CaHse1
# Experimental: as §1
# CaLsb1 = biological target: CaLsb1
# Experimental: as §1
# CaLsb4 = biological target: CaLsb4
# Experimental: as §1
# CaMyo5 = biological target: CaMyo5
# Experimental: as §1
# CaNbp2 = biological target: CaNbp2
# Experimental: as §1
# CaRvs167 = biological target: CaRvs167
# Experimental: as §1
# CaRvs167-3 = biological target: CaRvs167-3
# Experimental: as §1
# CaSho1 = biological target: CaSho1
# Experimental: as §1
# CaSla1-D1-D2 = biological target: CaSla1-D1-D2
# Experimental: as §1
# CaSla1-D3 = biological target: CaSla1-D3
# Experimental: as §1
# ScAbp1 = biological target: ScAbp1
# Experimental: as §1
# ScBbc1 = biological target: ScBbc1
# Experimental: as §1
# ScBem1-D1 = biological target: ScBem1-D1
# Experimental: as §1
# ScBzz1-D1 = biological target: ScBzz1-D1
# Experimental: as §1
# ScBzz1-D2 = biological target: ScBzz1-D2
# Experimental: as §1
# ScCyk3 = biological target: ScCyk3
# Experimental: as §1
# ScFus1 = biological target: ScFus1
# Experimental: as §1
# ScHof1 = biological target: ScHof1
# Experimental: as §1
# ScHse1 = biological target: ScHse1
# Experimental: as §1
# ScLsb1 = biological target: ScLsb1
# Experimental: as §1
# ScLsb2 = biological target: ScLsb2
# Experimental: as §1
# ScLsb3 = biological target: ScLsb3
# Experimental: as §1
# ScLsb4 = biological target: ScLsb4
# Experimental: as §1
# ScMyo3 = biological target: ScMyo3
# Experimental: as §1
# ScMyo5 = biological target: ScMyo5
# Experimental: as §1
# ScNbp2 = biological target: ScNbp2
# Experimental: as §1
# ScPex13 = biological target: ScPex13
# Experimental: as §1
# ScRvs167 = biological target: ScRvs167
# Experimental: as §1
# ScSho1 = biological target: ScSho1
# Experimental: as §1
# ScSla1-D1-D2 = biological target: ScSla1-D1-D2
# Experimental: as §1
# ScSla1-D3 = biological target: ScSla1-D3
# Experimental: as §1
# SpAbp1-D1 = biological target: SpAbp1-D1
# Experimental: as §1
# SpBbc1 = biological target: SpBbc1
# Experimental: as §1
# SpBzz1-D1 = biological target: SpBzz1-D1
# Experimental: as §1
# SpBzz1-D2 = biological target: SpBzz1-D2
# Experimental: as §1
# SpCyk3 = biological target: SpCyk3
# Experimental: as §1
# SpHof1 = biological target: SpHof1
# Experimental: as §1
# SpHof1-2 = biological target: SpHof1-2
# Experimental: as §1
# SpHof1-3 = biological target: SpHof1-3
# Experimental: as §1
# SpHse1 = biological target: SpHse1
# Experimental: as §1
# SpLsb1 = biological target: SpLsb1
# Experimental: as §1
# SpLsb4 = biological target: SpLsb4
# Experimental: as §1
# SpMyo1 = biological target: SpMyo1
# Experimental: as §1
# SpNbp2 = biological target: SpNbp2
# Experimental: as §1
# SpPex13 = biological target: SpPex13
# Experimental: as §1
# SpRvs167 = biological target: SpRvs167
# Experimental: as §1
# SpSla1-D1-D2 = biological target: SpSla1-D1-D2
# Experimental: as §1
# SpSla1-D3 = biological target: SpSla1-D3
# Experimental: as §1
binder,measurement,setting,value
NNNKMRPHLPPLSSG,SPOT peptide array binding signal intensity,AgAbp1,47.5
same,SPOT peptide array binding signal intensity,AgBbc1,1.5
same,SPOT peptide array binding signal intensity,AgBem1-D1,288
same,SPOT peptide array binding signal intensity,AgBzz1-D1,12
same,SPOT peptide array binding signal intensity,AgBzz1-D2,9
same,SPOT peptide array binding signal intensity,AgCyk3,≤ 0
same,SPOT peptide array binding signal intensity,AgFus1,386
same,SPOT peptide array binding signal intensity,AgHof1,291
same,SPOT peptide array binding signal intensity,AgHse1,932
same,SPOT peptide array binding signal intensity,AgLsb1,1.25
same,SPOT peptide array binding signal intensity,AgLsb4,34.5
same,SPOT peptide array binding signal intensity,AgMyo5,≤ 0
same,SPOT peptide array binding signal intensity,AgNbp2,513
same,SPOT peptide array binding signal intensity,AgRvs167,3.5
same,SPOT peptide array binding signal intensity,AgSho1,559
same,SPOT peptide array binding signal intensity,AgSla1-D1-D2,≤ 0
same,SPOT peptide array binding signal intensity,AgSla1-D3,0.5
same,SPOT peptide array binding signal intensity,CaAbp1-D1,613
same,SPOT peptide array binding signal intensity,CaAbp1-D2,330
same,SPOT peptide array binding signal intensity,CaBbc1,55.9
same,SPOT peptide array binding signal intensity,CaBem1-D1,264
same,SPOT peptide array binding signal intensity,CaBzz1-D1,85.8
same,SPOT peptide array binding signal intensity,CaBzz1-D2,49.8
same,SPOT peptide array binding signal intensity,CaCyk3,4
same,SPOT peptide array binding signal intensity,CaFus1,1790
same,SPOT peptide array binding signal intensity,CaHof1,≤ 0
same,SPOT peptide array binding signal intensity,CaHse1,487
same,SPOT peptide array binding signal intensity,CaLsb1,3.75
same,SPOT peptide array binding signal intensity,CaLsb4,728
same,SPOT peptide array binding signal intensity,CaMyo5,36.2
same,SPOT peptide array binding signal intensity,CaNbp2,1410
same,SPOT peptide array binding signal intensity,CaRvs167,53.7
same,SPOT peptide array binding signal intensity,CaRvs167-3,4
same,SPOT peptide array binding signal intensity,CaSho1,1520
same,SPOT peptide array binding signal intensity,CaSla1-D1-D2,396
same,SPOT peptide array binding signal intensity,CaSla1-D3,109
same,SPOT peptide array binding signal intensity,ScAbp1,256
same,SPOT peptide array binding signal intensity,ScBbc1,≤ 0
same,SPOT peptide array binding signal intensity,ScBem1-D1,≤ 0
same,SPOT peptide array binding signal intensity,ScBzz1-D1,≤ 0
same,SPOT peptide array binding signal intensity,ScBzz1-D2,≤ 0
same,SPOT peptide array binding signal intensity,ScCyk3,2.25
same,SPOT peptide array binding signal intensity,ScFus1,424
same,SPOT peptide array binding signal intensity,ScHof1,267
same,SPOT peptide array binding signal intensity,ScHse1,1820
same,SPOT peptide array binding signal intensity,ScLsb1,27.2
same,SPOT peptide array binding signal intensity,ScLsb2,0.5
same,SPOT peptide array binding signal intensity,ScLsb3,357
same,SPOT peptide array binding signal intensity,ScLsb4,163
same,SPOT peptide array binding signal intensity,ScMyo3,10.5
same,SPOT peptide array binding signal intensity,ScMyo5,2
same,SPOT peptide array binding signal intensity,ScNbp2,710
same,SPOT peptide array binding signal intensity,ScPex13,116
same,SPOT peptide array binding signal intensity,ScRvs167,55.6
same,SPOT peptide array binding signal intensity,ScSho1,1410
same,SPOT peptide array binding signal intensity,ScSla1-D1-D2,156
same,SPOT peptide array binding signal intensity,ScSla1-D3,224
same,SPOT peptide array binding signal intensity,SpAbp1-D1,323
same,SPOT peptide array binding signal intensity,SpBbc1,1
same,SPOT peptide array binding signal intensity,SpBzz1-D1,354
same,SPOT peptide array binding signal intensity,SpBzz1-D2,6.38
same,SPOT peptide array binding signal intensity,SpCyk3,1.75
same,SPOT peptide array binding signal intensity,SpHof1,9.5
same,SPOT peptide array binding signal intensity,SpHof1-2,78.8
same,SPOT peptide array binding signal intensity,SpHof1-3,552
same,SPOT peptide array binding signal intensity,SpHse1,1170
same,SPOT peptide array binding signal intensity,SpLsb1,3.38
same,SPOT peptide array binding signal intensity,SpLsb4,904
same,SPOT peptide array binding signal intensity,SpMyo1,28.1
same,SPOT peptide array binding signal intensity,SpNbp2,460
same,SPOT peptide array binding signal intensity,SpPex13,92.5
same,SPOT peptide array binding signal intensity,SpRvs167,119
same,SPOT peptide array binding signal intensity,SpSla1-D1-D2,≤ 0
same,SPOT peptide array binding signal intensity,SpSla1-D3,64.5
PKMLPIPSKPTLFDL,SPOT peptide array binding signal intensity,AgAbp1,47
same,SPOT peptide array binding signal intensity,AgBbc1,7.5
same,SPOT peptide array binding signal intensity,AgBem1-D1,490
same,SPOT peptide array binding signal intensity,AgBzz1-D1,24
same,SPOT peptide array binding signal intensity,AgBzz1-D2,≤ 0
same,SPOT peptide array binding signal intensity,AgCyk3,≤ 0
same,SPOT peptide array binding signal intensity,AgFus1,212
same,SPOT peptide array binding signal intensity,AgHof1,6
same,SPOT peptide array binding signal intensity,AgHse1,106
same,SPOT peptide array binding signal intensity,AgLsb1,2
same,SPOT peptide array binding signal intensity,AgLsb4,18.5
same,SPOT peptide array binding signal intensity,AgMyo5,3.25
same,SPOT peptide array binding signal intensity,AgNbp2,91
same,SPOT peptide array binding signal intensity,AgRvs167,3.33
same,SPOT peptide array binding signal intensity,AgSho1,776
same,SPOT peptide array binding signal intensity,AgSla1-D1-D2,≤ 0
same,SPOT peptide array binding signal intensity,AgSla1-D3,5.5
same,SPOT peptide array binding signal intensity,CaAbp1-D1,434
same,SPOT peptide array binding signal intensity,CaAbp1-D2,459
same,SPOT peptide array binding signal intensity,CaBbc1,38.8
same,SPOT peptide array binding signal intensity,CaBem1-D1,95
same,SPOT peptide array binding signal intensity,CaBzz1-D1,362
same,SPOT peptide array binding signal intensity,CaBzz1-D2,146
same,SPOT peptide array binding signal intensity,CaCyk3,7
same,SPOT peptide array binding signal intensity,CaFus1,852
same,SPOT peptide array binding signal intensity,CaHof1,≤ 0
same,SPOT peptide array binding signal intensity,CaHse1,79
same,SPOT peptide array binding signal intensity,CaLsb1,2
same,SPOT peptide array binding signal intensity,CaLsb4,209
same,SPOT peptide array binding signal intensity,CaMyo5,89.5
